The values that follow come from PubChem BioAssay AID687021 (Broad Institute, 2013).

Activity calls are given as the source filed them.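 How the source made its calls: active means compounds lowering luciferase light whose fitted half-effect concentration is at most twice the top tested dose; inconclusive means flat curve with 30 to 70% inhibition, or poor fit; inactive means the rest.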

The nature of the experiment: luciferase signal loss, tTA control fusion, HeLa F-luc tTA cells, dry powder, counter-screen for HIV Env fusion inhibitor project, dose response (AID 687021). Conditions: luciferase luminescence counterscreen; series mostly up to 35 µM; activity change, negative = inhibition: at the top concentration. On the technique in general: A counterscreen serves to expose hits that act by an unwanted route or on another target.
`COc1ccccc1CCNCc1ccc(OC)c(OCc2ccccc2)c1`: the call was inactive.
With `CCCn1nc(C(=O)Nc2ccc3nc(N4CCOCC4)sc3c2)ccc1=O`, the “activity change, negative = inhibition” value is 2.85% (inactive).
The same measure, in the same setting: the same measure for `Cc1noc(C)c1S(=O)(=O)Nc1cccc2c1O[C@@H](CN(C)Cc1ccc(C(F)(F)F)cc1)[C@H](C)CN([C@H](C)CO)C2=O`: 39.5% (inactive); for `CCCNC(=O)N1[C@H](C#N)[C@H](c2ccc(-c3cccnc3)cc2)[C@@H]1CO`: 7.74% (inactive); for `CCOc1ccc(S(=O)(=O)NC(C)c2ccncc2)cc1` (configuration not stated): 40.5% (inactive).
In the case of `COc1ccc(-c2nn(C)c(=O)c3ccccc23)cc1NC(=O)Cn1nc(C)c2ccccc2c1=O`, the outcome was inactive.
In the case of `Cc1ccc(-c2nnc3ccc4c(C(F)(F)F)cc(C(F)(F)F)nc4n23)cc1`, the “activity change, negative = inhibition” value is 19.6% (inactive).
On the same count and under the same terms, with `C[C@H]1CCCCO[C@@H](CN(C)Cc2ccncc2)[C@@H](C)CN([C@@H](C)CO)C(=O)c2cc(NC(=O)Nc3ccccc3)ccc2O1` the figure was 13.1% (inactive).
The same measure, in the same setting: the same measure for `CCOc1ccc(S(=O)(=O)NCc2ccccn2)cc1`: 54.6% (inactive).
With `Cc1ccc(C)n1-c1ccc(C(=O)O)c(O)c1`, the “activity change, negative = inhibition” value is -8.69% (inactive).
Turning to `Cc1noc(C)c1S(=O)(=O)Nc1cccc2c1O[C@@H](CN(C)Cc1ccc(C(F)(F)F)cc1)[C@@H](C)CN([C@@H](C)CO)C2=O`, the “activity change, negative = inhibition” value is 110% (inactive).
On the same count and under the same terms, the same measure for `CCOc1ccc(C(=O)C2CCN(CC(=O)Nc3ccccc3N3CCOCC3)CC2)cc1`: 15.7% (inactive).
Still for that read-out and setting: with `CCOc1ccc(S(=O)(=O)NCc2ccccc2)cc1` the figure was 8.56% (inactive); with `Cc1noc(C)c1S(=O)(=O)Nc1cccc2c1O[C@H](CN(C)Cc1ccc(C(F)(F)F)cc1)[C@@H](C)CN([C@H](C)CO)C2=O`, 57.2% (inactive); with `CC(C)(C)c1ccc(-c2noc(CCC(=O)NCC3CCCO3)n2)cc1` (configuration not stated), 26.6% (inactive).
Take `COC(=O)COc1ccc(S(=O)(=O)NCc2ccncc2)cc1`: the “activity change, negative = inhibition” value is 32.8% (inactive).
Still for that read-out and setting: the same measure for `Cc1oc(-c2ccc(Cl)cc2)nc1CN1CCCC(C(=O)NCc2cccnc2)C1` (configuration not stated): 40.5% (inactive); for `Cc1noc(C)c1S(=O)(=O)Nc1cccc2c1O[C@H](CN(C)Cc1ccc(C(F)(F)F)cc1)[C@H](C)CN([C@H](C)CO)C2=O`: 109% (inactive).
Still for that read-out and setting: with `Cc1ccc(S(=O)(=O)Nc2cccc3c2O[C@@H](CN(C)Cc2ccc(Cl)c(Cl)c2)[C@@H](C)CN([C@H](C)CO)C3=O)cc1` the figure was 61.2% [at 11 µM] (inactive).
For `Nc1nonc1C(=O)NCCNCc1c(OCc2ccccc2F)ccc2ccccc12`, the call was inactive.
On to `O=C(CCc1ccc(S(=O)(=O)N2CCOCC2)cc1)Nc1nc(COc2ccccc2)cs1`, for which the “activity change, negative = inhibition” value was 5.38% (inactive).
As for `CCCOc1ccc(S(=O)(=O)NCc2ccncc2)c2ccccc12`, the call was inactive.
